In the library only some 13% were active in any assay of this set; here they are far more common.
HCV inh: inhibitors of hepatitis C virus infection. Potency, µM (top dose mostly 41.8 µM), for the others: at the highest dose activity change, negative = inhibition, actives largely listed as inhibitors. 340,000 compounds, 3.4% hits. AID 651820. Huh7.5.1 HCVcc-Cre infection, luciferase reporter, 44 h; further: potency means the concentration at half of the fitted maximal effect
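HCVcc-Cre virus at an moi near 0.5 was added right after compound to cells cultured 4 h from seeding (1,000 cells/well). Luciferase activity was determined 44 h later, 15 min after substrate addition at RT.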
HCMV antiviral: human cytomegalovirus inhibition; HFF cells, HCMV-luciferase reporter, 72 h; active compounds read low; 410,000 compounds, 4.5% hits; activity change, negative = inhibition, % at 57.5 µM; in the data active means activity change below about -60%; inconclusive means no clear call, values can overlap the other calls; inactive means above about -39%
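Luciferase read-out from HCMV-luciferase-infected HFFs (MOI 1 PFU/cell) 72 h post infection at 37C; compounds added after 16 h cell attachment; activity normalized between buffer-only basal and Salinomycin (10uM) inhibitor controls.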
Pf growth 96h: P. falciparum growth inhibition at 96 hour, primary screen for plastid delayed-death inhibitors; P. falciparum luciferase reporter growth, 96 h; Potency, µM (series often up to 28.7 µM), for inactives: at the top dose activity change, negative = inhibition, most hits filed as inhibitors; 320,000 compounds, 6.9% hits; AID 504834; further: potency means the concentration at half of the fitted maximal effect
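Two parasite generations (96 h, 37 C, 5% CO2) of compound exposure in infected erythrocytes (0.05% parasitemia, 2% hematocrit). Luciferase-reporter P. falciparum; decreased luminescence indicates inhibited growth, aimed at apicoplast-acting delayed death.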
Pf growth 48h: P. falciparum growth inhibition at 48 hours (one generation). P. falciparum luciferase growth in erythrocytes, 48 h. Potency, µM (top dose mostly 28.7 µM), inactives show at the highest dose activity change, negative = inhibition, most hits filed as inhibitors. 310,000 compounds, 5.9% hits; further: potency means the concentration at half of the fitted maximal effect
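Here the parasites carry a stable luciferase gene and grow inside erythrocytes in Albumax-based RPMI medium with compound for one erythrocytic cycle. Activity is scored as loss of luminescent signal.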
The depositor's hits bear a star; ? = inconclusive; / = not tested or not shown; [ ] = another dose, or the depositor's remark. Unless noted, the call rests on the fitted dose curve; in most records, active means well fitted inhibition curve with a large enough effect; inconclusive means small, poorly fitted or top-dose-only effect, or another doubt; inactive means no such curve, though single readings can be large or run the other way. On the % scale 0 is the no-effect control and ±100 the full control effect.

SMILES	HCV inh	HCMV antiviral	Pf growth 96h	Pf growth 48h
CCCC1Cc2c(sc3nc(SC)nc(N)c23)CO1 (configuration not stated)	-26%	-10	112%	-13%
O=c1c2cc(N3CCOCC3)ccc2[nH]c(=S)n1Cc1ccc(Cl)cc1	?	-87*	-56%	/
COCCn1c(CNC(=O)c2cc(OC)c(OC)c(OC)c2)nc2cccnc21	/	4	/	/
COc1ccc(CNC(=O)CCCn2c(=O)c3cccn3c3ccc(F)cc32)cc1OC	/	-19	/	/
CCN(CC)S(=O)(=O)c1ccc2c(c1)c(=O)c(C(=O)NCc1ccccc1Cl)cn2C	/	-65*	/	/
CCOc1ccc(C(=O)c2cn(CC(=O)Nc3cccc(OC)c3)c3cc4c(cc3c2=O)OCCO4)cc1	/	14	/	/
O=C(CN1C(=O)COc2ccccc21)c1ccc(Cl)cc1	-5%	-2	10µM*	-3%
CCOC(=O)N1CCN(C(=O)COc2ccccc2OC)CC1	?	50	/	2.3µM*
CCn1c(/C=C/c2ccccc2C)nc2ccccc2c1=O	-20%	-24	-15%	1%
COc1ccc(C)cc1NC(=O)c1c(C(=O)Nc2cccc(C)c2C)sc2nc(C)cc(=O)n12	/	12	/	/
CCOC(=O)C1=C(CSc2nc3c(cc2C#N)CN(C)CC3)OC(N)=C(C#N)C1c1ccccc1 (configuration not stated)	?	57	-27%[5.75 µM]	?
NCCCC[C@H]1CN=C(N)N1CC1CCCCC1	15%	?	/	/
CCCCOc1ccc(CNC(=O)CCCN2C(=O)CSc3c2c(C)nn3-c2ccccc2)cc1	/	-70*	/	/
CCOC(=O)C1(Cc2ccccc2)CCN(Cc2cn[nH]c2-c2ccccc2)CC1	?	-78*	10%	?
Cc1nc2c(C(=O)NCCC(C)C)cnn2c(C)c1Cc1c(F)cccc1Cl	/	-3	/	/
Cc1nc2cccnc2n1C1CCN(C(=O)Nc2ccccc2C(F)(F)F)CC1	/	0	/	/
CCOC(=O)c1cc(-c2ccc(F)cc2)n(CCC(=O)NC2CCC(C)CC2)c1C (configuration not stated)	/	0	/	/
CN(Cc1ccccc1)Cc1nc2c(c(=O)n(C)c(=O)n2C)n1CCCc1ccccc1	?	-2	10µM*	-19%
CC(C)CNC(=O)CN(c1ccccc1)S(=O)(=O)c1ccccc1[N+](=O)[O-]	20%	153	5.9µM*	?
COc1cccc(Cn2c(=O)oc3ccccc32)c1	10%	34	49%	47%
COc1ccc(C=CC(O)CCN2CCC3CCC(C3)C2)cc1 (configuration not stated)	-10%	-66*	/	/
CCCn1c(=N)n(CC(O)COc2cccc(C)c2)c2ccccc21 (configuration not stated)	?	12	129%	10µM*
COc1ccc(OC(=O)C(C)N2C(=O)c3ccccc3C2=O)cc1 (configuration not stated)	-1%	7	30%	-2%
C[C@H](NC(=O)c1nc[nH]c1C(=O)NC1CCN(C(=O)OC(C)(C)C)CC1)C(=O)OC(C)(C)C	1%[8.37 µM]	-20	?	-10%
CCN(CC(=O)NC(c1ccccc1)c1ccccc1)Cc1nc2ccccc2c(=O)[nH]1	?	-4	7.4µM*	12µM*
CC(C)NC(=O)N1CCCN(c2nc3ccc(Cl)cc3s2)CC1	4µM*	?	5%	-17%
Cn1cc(S(=O)(=O)N2CCOCC2)cc1C(=O)Nc1ccc(Cl)cc1	-11%	4	7.4µM*	30%
CCc1ccc(-c2cc3c(N4CCN(c5ccccc5)CC4)nccn3n2)cc1	/	-5	/	/
COc1ccc(N2CCN(C(=O)Cn3c(=O)[nH]c4ccccc4c3=O)CC2)cc1	/	-31	10µM*	12%
CCN(CCCNC(=O)c1nn(-c2ccc(C)cc2)c(=O)c2c1c1ccccc1n2C)c1ccccc1	/	13	/	/
